Experimental data published in ChEMBL document CHEMBL1961873, “Compounds: GSK PKIS; Assays: Nanosyn kinase panel” (2012).
“And” between values parts separate entries of the source, which are not always exact repeats. Equal entries are not always repeated.

What was measured:
[1] = target: Tyrosine-protein kinase Fer (Homo sapiens) (UniProt P16591); conditions: at 1 µM
[2] = target: Tyrosine-protein kinase Fes/Fps (Homo sapiens) (UniProt P07332); conditions: at 0.1 µM
[3] = target: Tyrosine-protein kinase Fes/Fps (Homo sapiens) (UniProt P07332); conditions: at 1 µM
[4] = target: Fibroblast growth factor receptor 1 (Homo sapiens) (UniProt P11362); conditions: at 0.1 µM
Sequence of Fibroblast growth factor receptor 1 (Homo sapiens) (P11362 22-822 limits assumed): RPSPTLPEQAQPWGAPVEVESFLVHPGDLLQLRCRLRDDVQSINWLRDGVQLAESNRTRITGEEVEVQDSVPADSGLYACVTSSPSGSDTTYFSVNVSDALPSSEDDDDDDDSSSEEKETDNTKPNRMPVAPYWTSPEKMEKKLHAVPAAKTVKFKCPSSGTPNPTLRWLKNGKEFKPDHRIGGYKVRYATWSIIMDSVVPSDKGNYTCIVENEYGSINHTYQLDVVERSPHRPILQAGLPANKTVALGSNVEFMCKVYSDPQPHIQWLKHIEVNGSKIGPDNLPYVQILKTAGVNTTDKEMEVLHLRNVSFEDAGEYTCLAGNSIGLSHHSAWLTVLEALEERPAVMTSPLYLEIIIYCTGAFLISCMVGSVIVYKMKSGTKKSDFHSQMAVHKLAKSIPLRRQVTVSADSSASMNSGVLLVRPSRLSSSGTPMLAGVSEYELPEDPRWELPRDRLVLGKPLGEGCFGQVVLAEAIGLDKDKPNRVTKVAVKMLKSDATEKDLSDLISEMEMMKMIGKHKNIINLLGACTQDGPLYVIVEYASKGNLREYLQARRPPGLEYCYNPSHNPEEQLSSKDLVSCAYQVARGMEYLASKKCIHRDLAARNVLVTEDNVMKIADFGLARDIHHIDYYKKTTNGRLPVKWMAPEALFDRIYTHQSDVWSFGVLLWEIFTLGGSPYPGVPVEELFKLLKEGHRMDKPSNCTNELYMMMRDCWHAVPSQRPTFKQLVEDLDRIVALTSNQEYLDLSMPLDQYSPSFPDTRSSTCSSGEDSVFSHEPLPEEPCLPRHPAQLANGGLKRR

[5] = target: Fibroblast growth factor receptor 1 (Homo sapiens) (UniProt P11362); conditions: at 1 µM
[6] = target: Fibroblast growth factor receptor 2 (Homo sapiens) (UniProt P21802); conditions: at 0.1 µM
Sequence of Fibroblast growth factor receptor 2 (Homo sapiens) (P21802 22-821 limits assumed): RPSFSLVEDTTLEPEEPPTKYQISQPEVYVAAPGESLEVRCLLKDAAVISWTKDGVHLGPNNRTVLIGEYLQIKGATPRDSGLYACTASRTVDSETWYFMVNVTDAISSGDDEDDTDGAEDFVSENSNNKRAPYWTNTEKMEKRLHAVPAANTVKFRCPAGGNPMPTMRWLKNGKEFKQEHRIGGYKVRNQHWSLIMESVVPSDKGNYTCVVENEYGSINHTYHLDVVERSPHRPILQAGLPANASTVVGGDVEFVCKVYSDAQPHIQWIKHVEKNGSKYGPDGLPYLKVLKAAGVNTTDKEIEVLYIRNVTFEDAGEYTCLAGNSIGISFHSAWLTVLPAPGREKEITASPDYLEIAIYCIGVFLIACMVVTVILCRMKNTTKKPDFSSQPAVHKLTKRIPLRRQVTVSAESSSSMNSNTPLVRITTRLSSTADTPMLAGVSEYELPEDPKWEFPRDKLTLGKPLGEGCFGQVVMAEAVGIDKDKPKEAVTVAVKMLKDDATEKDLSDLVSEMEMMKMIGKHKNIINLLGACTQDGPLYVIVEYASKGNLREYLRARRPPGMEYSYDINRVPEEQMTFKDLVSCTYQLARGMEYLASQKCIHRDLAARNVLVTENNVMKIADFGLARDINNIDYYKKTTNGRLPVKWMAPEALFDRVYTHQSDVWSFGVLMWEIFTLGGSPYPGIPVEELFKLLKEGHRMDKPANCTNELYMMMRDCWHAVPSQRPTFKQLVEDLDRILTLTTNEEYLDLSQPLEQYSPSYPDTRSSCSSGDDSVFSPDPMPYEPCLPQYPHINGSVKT

[7] = target: Fibroblast growth factor receptor 2 (Homo sapiens) (UniProt P21802); conditions: at 1 µM
[8] = target: Fibroblast growth factor receptor 3 (Homo sapiens) (UniProt P22607); conditions: at 0.1 µM
Sequence of Fibroblast growth factor receptor 3 (Homo sapiens) (P22607 23-806 limits assumed): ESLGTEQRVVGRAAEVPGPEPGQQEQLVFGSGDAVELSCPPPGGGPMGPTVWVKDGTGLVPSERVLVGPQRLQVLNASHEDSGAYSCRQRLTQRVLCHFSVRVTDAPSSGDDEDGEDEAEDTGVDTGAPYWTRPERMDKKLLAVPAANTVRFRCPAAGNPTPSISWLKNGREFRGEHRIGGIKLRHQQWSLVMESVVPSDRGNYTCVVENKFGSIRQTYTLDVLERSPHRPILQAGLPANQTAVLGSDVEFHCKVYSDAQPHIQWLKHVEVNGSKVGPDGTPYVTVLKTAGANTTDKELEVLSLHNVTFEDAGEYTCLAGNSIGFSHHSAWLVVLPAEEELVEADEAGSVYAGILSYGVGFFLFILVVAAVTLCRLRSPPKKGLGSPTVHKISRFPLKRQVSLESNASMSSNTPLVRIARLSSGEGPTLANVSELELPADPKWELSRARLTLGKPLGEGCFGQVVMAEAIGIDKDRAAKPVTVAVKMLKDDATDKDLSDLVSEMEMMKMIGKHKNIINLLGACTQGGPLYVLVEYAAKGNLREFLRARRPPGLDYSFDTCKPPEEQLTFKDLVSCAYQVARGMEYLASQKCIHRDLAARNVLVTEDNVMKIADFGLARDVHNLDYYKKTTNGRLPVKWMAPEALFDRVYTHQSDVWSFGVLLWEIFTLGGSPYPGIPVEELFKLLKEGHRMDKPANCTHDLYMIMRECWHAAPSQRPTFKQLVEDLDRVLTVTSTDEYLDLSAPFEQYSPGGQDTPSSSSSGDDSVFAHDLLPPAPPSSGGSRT

[9] = target: Fibroblast growth factor receptor 3 (Homo sapiens) (UniProt P22607); conditions: at 1 µM
[10] = target: Fibroblast growth factor receptor 4 (Homo sapiens) (UniProt P22455); conditions: at 0.1 µM;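 note: values are mean percent inhibition of FGFR4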
Sequence of Fibroblast growth factor receptor 4 (Homo sapiens) (P22455 22-802 limits assumed): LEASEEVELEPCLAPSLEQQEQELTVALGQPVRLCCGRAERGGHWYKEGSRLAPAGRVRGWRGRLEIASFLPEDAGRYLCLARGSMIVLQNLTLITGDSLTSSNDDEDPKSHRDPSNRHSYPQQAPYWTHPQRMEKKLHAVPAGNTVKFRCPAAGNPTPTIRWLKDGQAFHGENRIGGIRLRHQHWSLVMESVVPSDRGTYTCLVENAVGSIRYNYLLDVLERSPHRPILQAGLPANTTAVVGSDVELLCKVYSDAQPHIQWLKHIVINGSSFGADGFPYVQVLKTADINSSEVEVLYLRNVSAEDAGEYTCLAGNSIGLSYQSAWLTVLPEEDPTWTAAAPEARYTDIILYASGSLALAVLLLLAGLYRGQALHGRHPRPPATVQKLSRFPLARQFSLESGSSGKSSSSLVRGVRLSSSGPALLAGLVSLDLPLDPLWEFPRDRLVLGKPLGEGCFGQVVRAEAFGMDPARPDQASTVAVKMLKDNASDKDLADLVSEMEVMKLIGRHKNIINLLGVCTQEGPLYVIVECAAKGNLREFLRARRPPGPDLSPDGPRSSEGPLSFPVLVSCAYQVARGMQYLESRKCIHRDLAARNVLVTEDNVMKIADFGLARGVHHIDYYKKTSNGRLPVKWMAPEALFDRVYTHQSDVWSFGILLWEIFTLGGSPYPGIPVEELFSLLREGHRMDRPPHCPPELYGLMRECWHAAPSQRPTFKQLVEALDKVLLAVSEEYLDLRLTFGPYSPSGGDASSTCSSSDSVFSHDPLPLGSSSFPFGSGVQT

Sequence of Tyrosine-protein kinase Fes/Fps (Homo sapiens) (P07332 whole entry): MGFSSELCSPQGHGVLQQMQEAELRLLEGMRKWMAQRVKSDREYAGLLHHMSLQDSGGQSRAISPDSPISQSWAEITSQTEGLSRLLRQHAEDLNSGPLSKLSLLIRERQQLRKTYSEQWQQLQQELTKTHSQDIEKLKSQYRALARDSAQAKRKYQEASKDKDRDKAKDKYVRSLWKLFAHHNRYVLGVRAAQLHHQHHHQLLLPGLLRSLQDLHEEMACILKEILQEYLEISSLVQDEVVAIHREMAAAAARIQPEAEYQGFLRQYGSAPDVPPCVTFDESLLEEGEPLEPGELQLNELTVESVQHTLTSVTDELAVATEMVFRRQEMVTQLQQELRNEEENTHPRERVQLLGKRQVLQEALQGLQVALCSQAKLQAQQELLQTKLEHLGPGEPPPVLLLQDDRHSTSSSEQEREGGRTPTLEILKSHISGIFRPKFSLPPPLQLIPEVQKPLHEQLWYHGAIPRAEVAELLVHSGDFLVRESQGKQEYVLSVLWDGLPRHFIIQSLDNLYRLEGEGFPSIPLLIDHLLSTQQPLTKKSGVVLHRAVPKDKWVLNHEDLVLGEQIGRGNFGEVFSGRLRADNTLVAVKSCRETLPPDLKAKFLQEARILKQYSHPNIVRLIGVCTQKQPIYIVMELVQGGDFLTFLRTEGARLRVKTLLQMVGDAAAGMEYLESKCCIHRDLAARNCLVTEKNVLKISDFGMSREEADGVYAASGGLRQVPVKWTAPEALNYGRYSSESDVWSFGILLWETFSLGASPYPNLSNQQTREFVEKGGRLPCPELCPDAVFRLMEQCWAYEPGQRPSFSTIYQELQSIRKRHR
Sequence of Tyrosine-protein kinase Fer (Homo sapiens) (P16591 whole entry, looked up): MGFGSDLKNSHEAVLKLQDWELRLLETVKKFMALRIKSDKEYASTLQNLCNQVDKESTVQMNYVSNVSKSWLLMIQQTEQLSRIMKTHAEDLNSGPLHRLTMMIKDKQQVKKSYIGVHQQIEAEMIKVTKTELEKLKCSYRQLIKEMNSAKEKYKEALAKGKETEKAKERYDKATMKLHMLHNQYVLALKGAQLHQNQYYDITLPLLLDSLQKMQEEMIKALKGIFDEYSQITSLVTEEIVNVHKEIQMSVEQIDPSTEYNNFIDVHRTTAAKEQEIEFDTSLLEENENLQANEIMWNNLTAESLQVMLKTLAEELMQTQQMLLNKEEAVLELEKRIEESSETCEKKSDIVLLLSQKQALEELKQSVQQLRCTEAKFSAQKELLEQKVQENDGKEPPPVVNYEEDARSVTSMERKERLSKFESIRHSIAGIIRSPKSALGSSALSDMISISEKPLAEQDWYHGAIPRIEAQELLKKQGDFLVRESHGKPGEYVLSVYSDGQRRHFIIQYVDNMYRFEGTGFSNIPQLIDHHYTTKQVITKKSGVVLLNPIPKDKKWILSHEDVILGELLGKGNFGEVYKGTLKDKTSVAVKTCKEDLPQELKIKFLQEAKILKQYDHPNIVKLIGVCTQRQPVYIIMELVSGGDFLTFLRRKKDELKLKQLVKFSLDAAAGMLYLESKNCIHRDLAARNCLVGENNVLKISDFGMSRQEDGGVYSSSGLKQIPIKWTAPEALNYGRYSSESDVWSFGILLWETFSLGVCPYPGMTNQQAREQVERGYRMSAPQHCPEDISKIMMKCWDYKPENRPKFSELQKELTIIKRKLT

CN1CCC(C(=O)Nc2n[nH]c3nc(-c4ccc(O)cc4)c(Br)cc23)CC1
inhibition [1]: 5.19% and 5.02%
inhibition [2]: 2.73% and 2.03%
inhibition [3]: 2.01% and 1.81%
inhibition [4]: -1.64% and 2.05%
inhibition [5]: -0.75% and 5.39%
inhibition [6]: -0.3% and 14.5%
inhibition [7]: 2.81% and 5.43%
inhibition [8]: 1.48% and 6.04%
inhibition [9]: 1.79% and 4.41%
inhibition [10]: 6.09%

CC(C)c1ccc(-c2cc(-c3c[nH]nc3-c3ccccn3)ccn2)cc1
inhibition [1]: 2.58%
inhibition [2]: 0.8%
inhibition [3]: 1.23%
inhibition [4]: 6.6%
inhibition [5]: 1.8%
inhibition [6]: -0.22%
inhibition [7]: 3.83%
inhibition [8]: 3.55%
inhibition [9]: 1.81%
inhibition [10]: 0.39%

NS(=O)(=O)c1ccc(N/N=C2\C(=O)Nc3ccc(C(=O)NCc4ccncc4)cc32)cc1
inhibition [1]: 5.14%
inhibition [2]: 2.4%
inhibition [3]: 1.67%
inhibition [4]: 3.12%
inhibition [5]: 5.51%
inhibition [6]: 1.27%
inhibition [7]: 11.9%
inhibition [8]: 4.61%
inhibition [9]: 8.12%
inhibition [10]: -2.09%

CC1=C(C(=O)Nc2ccc3[nH]ncc3c2)C(c2ccc(F)cc2)N=C(c2ccc(C(F)(F)F)nc2)N1 (stereo not given)
inhibition [1]: 2.23%
inhibition [2]: 1.4%
inhibition [3]: 2.21%
inhibition [4]: 6.73%
inhibition [5]: 7.75%
inhibition [6]: 4.37%
inhibition [7]: 9.66%
inhibition [8]: 4.88%
inhibition [9]: 7.89%
inhibition [10]: 0.81%

Cc1c2ccc(N(C)c3ccnc(Nc4cccc(S(N)(=O)=O)c4)n3)cc2nn1C
inhibition [1]: 74.1%
inhibition [2]: 15.2%
inhibition [3]: 56.1%
inhibition [4]: 24.9%
inhibition [5]: 62.6%
inhibition [6]: 50%
inhibition [7]: 69.9%
inhibition [8]: 35.5%
inhibition [9]: 70.1%
inhibition [10]: 2.26%

CNC(=O)c1sc(-n2cnc3cc(OC)c(OC)cc32)cc1OCc1ccccc1C(F)(F)F
inhibition [1]: 5.74%
inhibition [2]: 3.32%
inhibition [3]: 3.26%
inhibition [4]: -4.6%
inhibition [5]: 7.69%
inhibition [6]: 4.22%
inhibition [7]: 7.4%
inhibition [8]: 2.02%
inhibition [9]: 7.23%
inhibition [10]: 0.59%

CCCNc1cccc(-n2ncc3c(N/N=C/c4ccncc4)ncnc32)c1
inhibition [1]: 9.15%
inhibition [2]: 2.38%
inhibition [3]: 5.6%
inhibition [4]: 0.48%
inhibition [5]: 3.31%
inhibition [6]: 2.19%
inhibition [7]: 19.4%
inhibition [8]: 0.74%
inhibition [9]: 8.88%
inhibition [10]: -1.49%

Cc1ccc(-c2cc3c(NC(=O)C4CC4)ncnc3o2)cc1
inhibition [1]: 6.82%
inhibition [2]: 4.78%
inhibition [3]: 7.73%
inhibition [4]: 7.46%
inhibition [5]: 5.81%
inhibition [6]: 6.04%
inhibition [7]: 10.7%
inhibition [8]: 5.42%
inhibition [9]: 5.53%
inhibition [10]: 1.15%

O=C1Nc2ccccc2/C1=C1\CCc2cc(O)ccc21
inhibition [1]: 22.1%
inhibition [2]: 4.19%
inhibition [3]: 6.81%
inhibition [4]: 8.16%
inhibition [5]: 23.5%
inhibition [6]: 9.87%
inhibition [7]: 31.3%
inhibition [8]: 10.3%
inhibition [9]: 30.9%
inhibition [10]: -1.94%

O=C(Nc1n[nH]c2nnc(-c3cccnc3)cc12)C1CC1
inhibition [1]: 0.68%
inhibition [2]: -0.26%
inhibition [3]: -1.66%
inhibition [4]: -0.17%
inhibition [5]: -1.08%
inhibition [6]: -0.85%
inhibition [7]: -0.69%
inhibition [8]: 0.05%
inhibition [9]: 1.8%
inhibition [10]: 2.02%

COc1cc(N2CCN(C(C)C)CC2)ccc1Nc1nc(Nc2cccc3ncccc23)c2cc[nH]c2n1
inhibition [1]: 44.4%
inhibition [2]: 0.44%
inhibition [3]: 10%
inhibition [4]: -4.53%
inhibition [5]: -4.83%
inhibition [6]: -2.09%
inhibition [7]: 1.97%
inhibition [8]: 0.3%
inhibition [9]: 0.87%
inhibition [10]: 0.6%

CCN1CCC(C(=O)Nc2n[nH]c3nnc(-c4cccc(F)c4F)cc23)CC1
inhibition [1]: 1.37%
inhibition [2]: -0.22%
inhibition [3]: -1.05%
inhibition [4]: -4.59%
inhibition [5]: -1.81%
inhibition [6]: -0.41%
inhibition [7]: -2.18%
inhibition [8]: -0.59%
inhibition [9]: 2.01%
inhibition [10]: 1.8%

O=C(O[C@H]1CN[C@H](C#Cc2cc3ncnc(Nc4ccc5c(cnn5Cc5ccccc5)c4)c3s2)C1)N1CCOCC1
inhibition [1]: 0.92%
inhibition [2]: -0.09%
inhibition [3]: -1.2%
inhibition [4]: -2.97%
inhibition [5]: -1.28%
inhibition [6]: -0.61%
inhibition [7]: -0.52%
inhibition [8]: 0.4%
inhibition [9]: 0.43%
inhibition [10]: 0.54%

Fc1cccc(COc2ccc(Nc3ncncc3C#Cc3ccccc3)cc2Cl)c1
inhibition [1]: 6.06%
inhibition [2]: 2.55%
inhibition [3]: 3.61%
inhibition [4]: 2.88%
inhibition [5]: 2.38%
inhibition [6]: 4.03%
inhibition [7]: 5.85%
inhibition [8]: 4.99%
inhibition [9]: 3.8%
inhibition [10]: 0.25%

NS(=O)(=O)c1ccc(N/N=C2\C(=O)Nc3cccc(CCc4ccncc4)c32)cc1
inhibition [1]: 5.66%
inhibition [2]: 0.64%
inhibition [3]: -0.42%
inhibition [4]: 5.09%
inhibition [5]: 16.7%
inhibition [6]: 7.6%
inhibition [7]: 18.2%
inhibition [8]: 6.3%
inhibition [9]: 19.2%
inhibition [10]: 4.76%

CCS(=O)(=O)c1ccc(OC)c(Nc2ncc(-c3cccc(F)c3)o2)c1
inhibition [1]: 8.9%
inhibition [2]: 4.72%
inhibition [3]: 4.79%
inhibition [4]: 12.7%
inhibition [5]: 46.2%
inhibition [6]: 40.5%
inhibition [7]: 69.8%
inhibition [8]: 52.9%
inhibition [9]: 77.3%
inhibition [10]: 5.31%
